Screens as filed in PubChem BioAssay.
AID inh = blocks human AID cytidine deaminase activity; AID deamination FRET fluorescence, UDG-coupled, 4 h; 91,000 compounds, 0.32% hits; Potency, µM (top dose mostly 115 µM), usual class: inhibitors; Q9GZX7; AID 1347428; also: nearly all actives have a fitted effect of over 25% in size
Target sequence (Q9GZX7 whole entry, looked up): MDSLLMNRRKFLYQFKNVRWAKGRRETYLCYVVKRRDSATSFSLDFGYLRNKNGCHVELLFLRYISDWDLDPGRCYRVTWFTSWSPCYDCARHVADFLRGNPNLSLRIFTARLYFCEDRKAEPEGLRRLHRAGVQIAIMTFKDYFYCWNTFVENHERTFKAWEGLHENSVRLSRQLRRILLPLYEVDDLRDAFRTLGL
UDG counter = UDG inhibition counter-screen; FRET deamination/UDG coupled assay, UDG read, 4 h; Potency, µM (top dose mostly 115 µM), without a hit: top-dose activity change, negative = inhibition, hits mostly inhibitors; AID 1347430; 91,000 compounds, 0.14% hits; also: nearly all actives have a fitted effect of over 65% in size
* hit, by the source's call; i = inactive; ? = inconclusive. Only some compounds are listed: those with a hit (about 0.4% of all), similar ones and a draw of the others. Calls follow the shape of the dose curve; as a rule, active = well fitted curve in the direction sought with a large enough effect; inconclusive = small, poorly fitted or top-dose-only effect, or another doubt; inactive = no such curve, though single readings can be large; an effect the other way counts as inactive or inconclusive. % is scaled to controls: 0 for no effect and ±100 for the full control effect; potency is read from the fitted curve at half-maximal effect.

SMILES	AID inh	UDG counter
NNc1cccc(S(=O)(=O)c2cccc(NN)c2)c1	?	45µM*
COCCn1c(CN2CCC(C(N)=O)CC2)nc2c1c(=O)n(C)c(=O)n2C	i	12%
Cc1ccc2c(c1)C(=O)OC(C(=O)Nc1ncc(Cc3ccccc3)s1)C2 (centres undefined)	i	10%
CN(C(=O)Cn1c(=O)n(CCCS(=O)(=O)C2CCCCC2)c(=O)c2ccccc21)c1ccccc1	i	-1%
Cn1cc(C(=O)N2CCN(c3cccc(C(F)(F)F)c3)CC2)c2c3ccccc3n(C)c2c1=O	?	79µM*
Cc1cc(C)n(-c2nnc(Nc3cc(Cl)ccc3C)c3ccccc23)n1	i	32%
Cc1nnc(N2CCC(C(=O)NC(C)C)CC2)c2nn(-c3ccccc3)c(C)c12	i	-17%
